D2 PAM-1 = positive allosteric modulators of human D2 dopamine receptor; potentiation, % at 10 µM; AID 485347; 340,000 compounds, 0.34% hits; HEK293 T-REx D2, calcium flux, EC20 dopamine potentiation;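 active = potentiation over 3 SD above the plate norm, cut at about 30% in these data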
Target sequence (P14416 whole entry, looked up): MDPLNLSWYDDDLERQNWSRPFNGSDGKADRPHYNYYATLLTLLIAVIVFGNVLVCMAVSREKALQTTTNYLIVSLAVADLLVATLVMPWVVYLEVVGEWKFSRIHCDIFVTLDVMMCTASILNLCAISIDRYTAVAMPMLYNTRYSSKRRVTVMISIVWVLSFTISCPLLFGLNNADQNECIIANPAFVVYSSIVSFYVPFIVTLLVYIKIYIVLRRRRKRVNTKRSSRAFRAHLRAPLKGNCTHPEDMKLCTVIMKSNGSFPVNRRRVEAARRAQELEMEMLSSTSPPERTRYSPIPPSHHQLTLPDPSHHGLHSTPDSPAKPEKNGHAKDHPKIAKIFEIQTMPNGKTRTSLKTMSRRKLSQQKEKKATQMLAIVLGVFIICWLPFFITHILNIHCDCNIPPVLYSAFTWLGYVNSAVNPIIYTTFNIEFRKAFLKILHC
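Primary screen. Calcium kinetics in induced HEK293 T-REx D2 cells: compound pre-addition 180 s, EC20 dopamine, 180 s more.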
D2 PAM-2 = potentiates the human D2 dopamine receptor allosterically | 360,000 compounds, 0.23% hits | DiscoveRx D2 beta-arrestin cells, luminescence, 90 min; 100% = 57 uM dopamine signal | P14416 | potentiation, % (no concentration beside the values) | AID 624464; in the data active = potentiation above about 50%; inconclusive = mostly about 30% to 49%
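PathHunter D2 cells, attached overnight at 37 deg C, received compound in DMSO plus dopamine at EC20 (50 nM final) for 90 min at 37 deg C. Beta-arrestin recruitment was read as luminescence after 1 h with detection reagent at ambient temperature.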
D2 antag = D2 dopamine receptor (human) antagonism; inhibition, % at 10 µM; HEK293 TREx D2 cells, calcium flux, dopamine EC80; P14416; 340,000 compounds, 2% hits; in the data active = inhibition above about 30%; inactive = below that, where a call was filed
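Overnight-induced (tetracycline, 30 C) HEK293 T-REx cells carrying force-coupled D2 receive a no-wash calcium dye, then compound, then EC80 dopamine at 180 s; signals are read kinetically throughout.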
D2 ag-1 = agonists of human D2 dopamine receptor | HEK293 T-REx D2 cells, calcium flux agonist mode | activation, % at 2 µM | 340,000 compounds, 0.53% hits | AID 485358;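 active = activation over 3 SD above normal in the single-dose calcium agonist read, cut at about 30% in these data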
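Tetracycline-induced HEK293 T-REx cells with force-coupled D2 receptor, plated overnight at 30 C, loaded with no-wash calcium dye. After a 10 s baseline, compound was pin-added and calcium flux read kinetically for 180 s; calcium rises flagged agonists.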
D2 ag-2 = human D2 receptor agonism in beta-arrestin assay; AID 624465; 360,000 compounds, 0.084% hits; P14416; DiscoveRx PathHunter D2 beta-arrestin, luminescence, 90 min; 100% = 57 uM dopamine signal; activation, % (concentration not given with the values); in the data active = activation above about 40%; inconclusive = between about 15% and that limit
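DiscoveRx PathHunter D2 beta-arrestin cells (2,100/well) attached overnight, then compound-stimulated 90 min at 37 C in HBSS/10 mM HEPES/0.1% Tween-20 buffer; beta-galactosidase complementation read by luminescence after 1 h at ambient temperature. Dopamine 57 uM final (EC100) as control.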
A number is an active result; . = inactive; ? = inconclusive; / = not tested or not shown. Rows were chosen to be rich in hits. Some 2.4% of all compounds tested hit in one or more screens of this group.

SMILES | D2 PAM-1 | D2 PAM-2 | D2 antag | D2 ag-1 | D2 ag-2
O=C(NCCN1CCCCC1)c1ccc(Cn2c(SCc3ccc(F)cc3)nc3cccnc32)cc1 | . | / | / | . | /
Cc1ccc(C(=O)NCCc2nnc3ccc(SCC(=O)Nc4c(C)cc(C)cc4C)nn23)cc1 | . | . | . | . | .
O=C(NCCCN1CCCC1=O)c1cccc(S(=O)(=O)N2CCCCC2)c1 | . | . | 38.3 | . | .
COc1cc(F)c(C2=CC(=O)C[C@H](c3ccc(Cl)cc3)C2)cc1F | . | . | 35 | . | .
Cc1nn(-c2ccccn2)c2c1C(=O)C(Br)CC2 (centres undefined) | . | 54 | . | . | ?
COC(=O)c1ccc(/C=C/c2c(-c3ccc(OC)cc3)oc3ccccc23)cc1 | . | . | 47 | . | .
O=C(NCCN1C(=O)S/C(=C\c2cccnc2)C1=O)c1ccc([N+](=O)[O-])s1 | . | . | 33 | . | .
CC(C)CCN1CCN(Cc2cccc(C(F)(F)F)c2)CC1CCO (centres undefined) | . | . | 76 | . | .
N#C/C(=C\c1ccc(O)c([N+](=O)[O-])c1)C(=O)NCc1ccccc1 | . | . | . | . | .
Cc1ccc(NC(=O)CCCn2c(=O)oc3ccccc32)c(O)c1 | . | . | . | . | .
COc1ccc2[nH]c(C(=O)NCCc3ccccc3)cc2c1 | . | . | . | . | .
COc1cccc(C(=O)O/N=C(\N)c2ccncc2)c1 | . | 59 | . | . | .
CCOC(=O)CCNCC1COc2ccccc2O1 (centres undefined) | . | . | . | . | .
Cc1ccc(-c2csc3ncnc(N4CCN(Cc5ccccc5)CC4)c23)cc1 | / | . | / | / | .
O=C1NCN(c2ccccc2)C12CCN(CCCC(c1ccc(F)cc1)c1ccc(F)cc1)CC2 | . | . | 69 | . | .
CC1CC(C)CN(C(=O)COC(=O)c2cccc([N+](=O)[O-])c2)C1 (centres undefined) | . | . | . | . | .
O=C(N/N=C/c1ccc(O)cc1)c1csc2ccccc12 | . | . | 32.0 | . | .
CCOc1ccc(CCNC(=O)c2nnc(Cc3ccc(Cl)cc3Cl)o2)cc1OCC | . | / | / | / | /
CC1=CC2=NC(=O)/C(=C/c3coc4ccc(Cl)cc4c3=O)C(=N)N2O1 | . | . | . | 64 | .
CCCc1cc(=O)[nH]c(SC(C)C(=O)N2c3ccccc3CC2C)n1 (centres undefined) | . | . | 44.0 | . | .
Nc1nc(NCCc2ccccc2)nc(NCc2ccccc2)c1[N+](=O)[O-] | . | . | 45 | . | .
CCOC(=O)Cc1ccc(NC(=O)N2CCc3c(sc4c3CCCC4)C2c2ccc(F)cc2)cc1 (centres undefined) | . | / | / | . | /
COc1cccc2cc(C(=O)Nc3ccc(CC(=O)O)cc3)c(=O)oc12 | . | / | / | . | /
O=C(Cn1cc(SCc2ccc(Cl)cc2)c2ccccc21)N1CCCC1 | . | / | / | . | /
CCOC(=O)c1cccc(Nc2ccc3cc(S(=O)(=O)N4CCCCC4)ccc3n2)c1 | . | / | / | . | /
SMILES | D2 PAM-1 | D2 PAM-2 | D2 antag | D2 ag-1 | D2 ag-2
CCOC(=O)c1sc2nc3c(cc2c1N)COC(C)(CC)C3 (centres undefined) | . | . | . | . | .
O=C(CC1NCCN(Cc2ccccc2)C1=O)Nc1ccc(Cl)cc1 (centres undefined) | . | . | . | . | .
CN(Cc1ccccc1F)c1nc(-c2cccnc2)nc2ccccc12 | / | . | / | / | .
CCCc1[nH]nc2c1C1(CCN(C(=O)OCc3ccccc3)CC1)C(C#N)=C(N)O2 | . | . | . | . | .
Cc1ccc(NC(=O)Cn2c(=O)n(Cc3ccccc3)c(=O)c3c(C)c(C)sc32)c(C)c1 | . | / | / | . | /
COc1cccc(NC(=O)CSc2nc3ccc(NC(=O)c4cccs4)cc3s2)c1 | . | / | / | . | /
COc1ccccc1C/C(N)=N/OC(=O)c1cccs1 | . | 53 | . | . | ?
Cc1cccc(CSc2cn(CC(=O)N3CCCC3)c3ccccc23)c1 | . | / | / | . | /
CCCCOCc1cc(CN2CCN(c3cccc(Cl)c3)CC2)c(O)c2ncccc12 | . | / | / | . | /
Cc1ccc(S(=O)(=O)Nc2cccc(C(=O)NCCN3CCOCC3)c2)cc1F | . | . | . | . | .
CN(C)CCOCCOc1ccc(Cl)cc1C(C)(C)C | . | . | 64 | . | .
O=C1CN(O)C=C2N=c3ccccc3=C2N1c1ccc([N+](=O)[O-])cc1 | . | 102.8 | . | . | .
C=CCc1ccc(OCC(O)CN2CCc3ccccc3C2)c(OC)c1 (centres undefined) | . | . | 47 | . | .
O=C(CCCSc1nnc(Nc2ccccc2F)s1)N1CCOCC1 | . | . | 39 | . | .
C=CCc1cc(Cl)ccc1OCCNCCN1CCOCC1 | . | . | . | . | .
CCOc1ccccc1NC(=O)C1CCN(S(=O)(=O)Cc2ccccc2)CC1 | . | / | / | . | /
CC(=O)Cn1c(CN2CCCC2)nc2ccccc2c1=O | . | . | 35 | . | .
COc1ccc2[nH]c(=O)c(CN(C(=O)c3cccc(Cl)c3)c3ccccc3OC)cc2c1 | . | / | / | . | /
Cc1ccc(-n2ncc3c(=O)n(CC(=O)NCc4ccco4)cnc32)cc1 | 31 | . | . | . | .
CCCCn1c(SCC(=O)c2cc(OC)ccc2OC)nc2cc(S(N)(=O)=O)ccc21 | . | . | . | . | .
CNc1snc(C)c1C(=O)OCC(=O)N(C)Cc1ccccc1 | . | . | 35.1 | . | ?
CCN(CCCNC(=O)CSc1cc(=O)n(CC)c2ccccc12)c1ccccc1 | . | / | / | . | /
CCN1CCN(C(=O)c2ccc3c(c2)c(C)c(C)n3Cc2ccccc2)CC1 | . | . | 38 | . | .
O=[N+]([O-])c1ccc(OCCCCN2CCc3ccccc3C2)cc1 | . | . | 62.1 | . | .
O=C(NCc1ccc2c(c1)CCO2)Nc1cccc(C(F)(F)F)c1 | . | . | 39.8 | . | .
SMILES | D2 PAM-1 | D2 PAM-2 | D2 antag | D2 ag-1 | D2 ag-2
COc1cc(/C=C/CN2CCC(Oc3ccc(C(=O)N4CCCC4)cc3)CC2)ccc1O | . | . | . | . | .
COc1ccc(N(C(=O)CNC(=O)c2cccs2)C(C(=O)NCC2CCCO2)c2ccccc2)cc1 (centres undefined) | . | . | 80 | . | .
CCCCCCc1cc2cc(-c3nnc(-c4cc(OC)c(OC)c(OC)c4)o3)c(=O)oc2cc1O | . | . | . | . | .
CCOc1ccc(C(CC(=O)O)NC(=O)C(CC)c2ccccc2)cc1 (centres undefined) | . | . | 35 | . | .
O=C(COc1ccc(Cl)cc1)NCCc1csc(-c2cccc(F)c2)n1 | . | / | / | . | /
N/C(=N\OC(=O)c1cccc2ccccc12)c1cccc([N+](=O)[O-])c1 | . | 83 | . | . | ?

Bioassay records (PubChem BioAssay)
